Source: PubChem
Most compounds without a hit are left out; they make up all but 5.2% or so of the library.
Bst PK mod = Pyruvate Kinase; actives 1.2% (n = 51,000); Potency, µM; purified pyruvate kinase, luminescence ATP production; ribose 5-phosphate activator present at AC10; AID 361, 2006; in the data active means potency below about 11 µM; inconclusive means mostly about 12 µM to 25 µM;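 the screen sought inhibitors and activators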;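 further: scaled between full activation by ribose 5 phosphate and full inhibition by luteolin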
TSHR agonist = qHTS Assay for Agonists of the Thyroid Stimulating Hormone Receptor; Thyrotropin receptor (Homo sapiens), P16473; actives 0.48% (n = 73,000); Potency, µM (doses to about 57.1 µM), without a hit: at the top dose activation, usual class: activators; HEK293-CNG-TSHR cells (CNG channel as cAMP sensor), membrane potential dye, cAMP; active means well fitted activation curve with a large enough effect in the main read-out, with a control signal flat, not every such curve was filed as active; inconclusive means small, poorly fitted or top-dose-only effect, or a change in a side signal; inactive means no such curve, though single readings can be large or run the other way; % of control where 0% means no effect;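 further: the control signal comes from parental cells without the receptor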
Target sequence (P16473 whole entry, looked up): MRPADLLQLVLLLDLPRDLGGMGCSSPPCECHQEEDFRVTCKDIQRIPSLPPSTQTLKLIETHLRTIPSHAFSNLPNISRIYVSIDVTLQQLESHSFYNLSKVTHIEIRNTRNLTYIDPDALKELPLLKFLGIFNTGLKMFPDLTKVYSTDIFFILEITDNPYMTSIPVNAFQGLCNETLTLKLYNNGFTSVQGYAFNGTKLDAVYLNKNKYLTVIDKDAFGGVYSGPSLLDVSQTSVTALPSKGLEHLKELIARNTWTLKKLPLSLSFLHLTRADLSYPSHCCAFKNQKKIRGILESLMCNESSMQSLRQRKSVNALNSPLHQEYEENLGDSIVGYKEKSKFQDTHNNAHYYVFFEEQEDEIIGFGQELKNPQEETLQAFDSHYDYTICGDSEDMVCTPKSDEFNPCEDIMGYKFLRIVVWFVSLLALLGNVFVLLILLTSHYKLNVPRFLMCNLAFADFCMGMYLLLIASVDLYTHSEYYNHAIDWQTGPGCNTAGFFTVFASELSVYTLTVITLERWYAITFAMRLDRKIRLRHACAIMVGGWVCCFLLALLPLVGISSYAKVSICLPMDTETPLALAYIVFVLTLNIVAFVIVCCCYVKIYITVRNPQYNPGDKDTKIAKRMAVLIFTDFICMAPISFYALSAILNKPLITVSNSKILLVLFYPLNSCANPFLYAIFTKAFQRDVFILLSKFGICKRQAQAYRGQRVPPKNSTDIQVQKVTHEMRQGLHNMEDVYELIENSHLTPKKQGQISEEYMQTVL
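HEK 293 cells stably expressing TSHR and a cAMP-gated CNG channel; parental CNG-only cells as counterscreen. Cells preloaded 60 min with membrane potential dye plus 100 uM RO 20-1724, then compound 30 min; fluorescence read at 590 nm.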
HEK293 cAMP cs = qHTS Assay for Agonists of the Thyroid Stimulating Hormone Receptor: Activators of Intracellular cAMP Concentrations in Parental HEK 293 | parental HEK293 CNG cAMP sensor, membrane potential fluorescence | Potency, µM (series often up to 57.1 µM), inactives show at the highest dose activation, most hits filed as activators | actives 2.5% (n = 73,000) | AID 938, 2007; further: % of control where 0% means no effect; nearly all actives have a fitted effect of over 55% in size
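Parental HEK 293 cells stably expressing a modified CNG channel (no TSHR) report cAMP rise as membrane depolarization. Membrane potential dye with 100 uM RO 20-1724 was loaded for 60 min at room temperature, then compound added for 30 min; fluorescence read at 590 nm.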
FLuc inh = qHTS Assay for Inhibitors of Firefly Luciferase; Luciferin 4-monooxygenase (Photinus pyralis), P08659; purified firefly luciferase, luminescence, 8 min; Potency, µM (doses to about 57.1 µM), inactives show top-dose activity change, negative = inhibition, usual class: inhibitors; actives 2.2% (n = 72,000); further: on the % scale 0 is the no-effect control and ±100 the full control effect; nearly all actives have a fitted effect of over 40% in size
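Titration-based qHTS; buffer 50 mM imidazole pH 7.2, 50 mM KCl, 7 mM MgCl2, 10 uM ATP, 0.01% Tween 20, 0.05% BSA; luciferase/luciferin detector mix added after compound; 8 min, ambient; luminescence.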
* hit, by the source's call; i = inactive; ? = inconclusive; . = no result shown; ! = repeats disagree; [ ] = another dose, or the depositor's remark. Unless noted, the call rests on the fitted dose curve; in most records, active means well fitted curve in the direction sought with a large enough effect; inconclusive means small, poorly fitted or top-dose-only effect, or another doubt; inactive means no such curve, though single readings can be large; an effect the other way counts as inactive or inconclusive. Potency means the concentration at half of the fitted maximal effect.

SMILES	Bst PK mod	TSHR agonist	HEK293 cAMP cs	FLuc inh
Cc1ccc(-c2nnc(SCC(=O)N3CC(C)CC(C)C3)o2)cc1C (stereo unspecified)	.	?	16µM*	-17%
Cc1cc(Cl)ccc1OCC(=O)Nc1ccccc1N1CCOCC1	>57	?	?	0%
N#CCc1ccc(NS(=O)(=O)c2ccc(N3CCCC3=O)cc2)cc1	.	?	?	-4%
Cc1n[nH]c(C)c1S(=O)(=O)N1CCCC(C(=O)NC2CCCCC2)C1 (stereo unspecified)	.	?	10µM*	1%
CC(Oc1ccc(Br)cc1)C(=O)N1CCc2ccccc21 (stereo unspecified)	>57	?	25µM*	2%
CCOC(=O)c1c(C)c(C(=O)Nc2ccc(N(C)C)cc2)c(C)n1CC	>57	22%[11.4 µM]	20%	-18%
O=C(Nc1nnc(CCN2CCOCC2)s1)C1CCCCC1	10*	-15%	-25%	13µM*
CC1CC(C)CN(C(=O)CSc2nnc(-c3ccc(Cl)cc3)o2)C1 (stereo unspecified)	.	?	?	2%
COc1ccc2[nH]c3nc(SC(C)C)nnc3c2c1	4.5*	7%	9%	1.6µM*
CC(CCc1ccccc1)C(=O)NO (stereo unspecified)	.	.	20%[11.4 µM]	-10%
CC(=O)Oc1ccccc1C1OC(=O)c2ccccc2N1C(C)=O (stereo unspecified)	>11	.	.	1%[25.5 µM]
Cc1cc(NC(=O)c2cccc(C(=O)Nc3cc(C)on3)n2)no1	>57	2%	4%	0%
COC(=O)[C@H]1C[C@@H]1[C@H](NC(=O)OCc1ccccc1)c1ccccc1	.	.	21%	.
O=C(Cc1cc(=O)[nH]c(=O)[nH]1)NCCN1CCOCC1	.	22%	25%	7.9µM*
CCSC1(SCC)N=C(N)C2(C#N)C(c3ccccc3)NC(C)=C(C)C12C#N (stereo unspecified)	>57	25µM*	12%	-3%
O=C1C(C=NCCN2CCOCC2)=C(O)c2ccccc21	.	-2%[11.4 µM]	-2%[11.4 µM]	13µM*
Cc1ccc(OCC(=O)N2CCN(C(=O)Cc3ccccc3)CC2)cc1	.	0%	5%	-1%
COc1ccc(-c2nnc3sc(CN4C(=O)c5ccccc5C4=O)nn23)cc1	>57	16µM*	12%	0%
CN(C)c1ccc(N=Nc2cccc3ccoc23)cc1	.	-15%[11.4 µM]	-16%[11.4 µM]	4µM*
O=S(=O)(c1ccccc1)N1CCC2(CCCN(Cc3ccccc3)C2)CC1	.	?	16µM*	2%[11.4 µM]
CC(C)c1ccccc1OCCCCCNCCO	.	19%	19%	-3%
COc1ccc2sc(NC(=O)CC(C)C)nc2c1	i	8%	15%	25µM*
CCn1c(SCC(=O)NCc2ccc(F)cc2)nc2c(c1=O)SC(C)C2 (stereo unspecified)	.	?	?	0%
COc1ccc(C(=O)/C=C/Nc2cccc(C)n2)cc1OC	0.63*	.	.	10µM*
O=C(Nc1nc2ccccc2n1CCOc1ccc(Cl)cc1)c1ccco1	.	?	25µM*	2%
SMILES	Bst PK mod	TSHR agonist	HEK293 cAMP cs	FLuc inh
NC(=O)c1nsc(C(=O)N(CCc2ccccc2)C(C(=O)NC2CCCC2)c2ccco2)c1N (stereo unspecified)	>57	?	6.3µM*	3%
COc1ccccc1C(=O)Nc1cccc(-c2cn3ccsc3n2)c1	?	14%	7%	13µM*
S=c1nc(-c2ccccc2)n(CCN2CCOCC2)c2c1CCCC2	>57	2%	0%	4%
COc1ccc(C(=O)NCCn2ccc3ccccc32)cc1OC	.	?	?	10µM*
CC(C)(O)C#CC#CCN1CCOCC1	>57	3%	0%	1%
Cc1cc(C)cc(OCC(=O)NCCN2CCOCC2)c1	>57	1%	2%	1%
CCOC(=O)N1CCC(NC(=O)Cn2c3ccccc3c3cn[nH]c(=O)c32)CC1	>57	-3%	5%	3%
CCOC(=O)Cc1csc(NC(=O)CSc2nnc(-c3ccc(OC)cc3)n2C)n1	>57	0%	4%	2%
c1ccc(CCCNc2ncnc3nc[nH]c23)cc1	.	?	?	2%
CCC1Oc2ccc(C)cc2N(CC(=O)NCCCN2CCCCC2CC)C1=O (stereo unspecified)	>57	17%	10%	0%
COc1ccccc1N1CCN(C(=O)c2cc(-c3ccc4c(c3)OCO4)on2)CC1	>57	16%	15%	-1%
Brc1ccc(-c2cnc(-c3cccs3)o2)cc1	1.3*	?	?	?
CCOC(=O)C1CCCN(C(=O)c2cc(Nc3ccc(OC)c(OC)c3)nc3ccccc23)C1 (stereo unspecified)	i	-1%[11.4 µM]	-14%	16µM*
COc1ccc(-c2cc(-c3cccs3)c(C#N)c(SCC(=O)NCc3ccco3)n2)cc1	>57	-3%	15%	-8%
COc1ccc(C(c2nnnn2CC2CCCO2)N2CCN(c3cccc(C)c3C)CC2)cc1 (stereo unspecified)	>57	?	7.9µM*	0%
Cc1cc(N2CCCCC2)nc(SCc2ccc(C#N)cc2)n1	>57	?	32µM*	-2%
COc1cc(NC(=O)c2ccccc2)cc(OC)c1	>57	16%	28%	-1%
Cc1ccccc1-n1c(C)nnc1SCc1nc2ccccc2s1	.	?	?	20µM*
COC(=O)N1CCC2(CCN(C(=O)Nc3ccc(OC)cc3)CC2)CC1	.	?	16µM*	0%[11.4 µM]
O=C(OCCCCN1C(=O)c2ccccc2C1=O)c1ccc(S(=O)(=O)N2CCCC2)cc1	>57	0%	11%	0%
CN1CCN(C(=O)c2nc3ccc(Cl)cc3[nH]2)CC1	.	5%	11%	.
Cc1ccc(S(=O)(=O)N2CCC(C(=O)NC3CCCCCC3)CC2)cc1	.	15%[11.4 µM]	2%[11.4 µM]	1%
NCCCCCc1nnc(SCc2cccc(Cl)c2)o1	>57	1%	18%	2%
CCN1C(=O)c2ccc(C(=O)Nc3nccs3)cc2C1=O	.	.	-6%	?
Cc1nc(N2CCC(C)CC2)c2oc3ccccc3c2n1	.	?	25µM*	2%
SMILES	Bst PK mod	TSHR agonist	HEK293 cAMP cs	FLuc inh
Cc1nn(C)c(C)c1S(=O)(=O)N1CCC(C(=O)NC2CCCc3ccccc32)CC1 (stereo unspecified)	.	0%	-2%	-10%
COc1ccc2oc(-c3ccccc3)c(C(N)=O)c2c1	.	?	?	-13%
O=C(c1csc2c1CCCC2)n1cccn1	.	32µM*	6%	.
NC1=NC2(CCCCC2)n2c(nc3ccccc32)N1	>57	-14%	3%	0%
Cc1sc(NC(=O)c2cccs2)c(C(N)=O)c1C	.	-24%	1%	13µM*
Cc1ccc(N2CC(C(=O)Nc3ccccn3)CC2=O)cc1 (stereo unspecified)	>57	19%	-12%	1%
CCOc1ccc2nc(NC(=O)Cn3cnc4c3c(=O)n(C)c(=O)n4C)sc2c1	>57	?	-41%	-6%
CCOC(=O)c1cc2c(=O)n3ccccc3nc2n(Cc2ccccc2Cl)c1=N	>26	.	.	1%[25.5 µM]
C1=CC2c3ccccc3NC(c3ccncc3)C2C1 (stereo unspecified)	>57	-6%	-4%	-7%
